# Test results reported in ChEMBL document CHEMBL3988442, “University of Dundee, Small-Polar-MMV Screening Library” (2021).
# About 1,000 (1.4%) of roughly 69,000 compounds showed an effect of 50% or more. The sample as a whole holds a higher share of strong results than the screen did.
# Tested on: Leishmania donovani
# Assay: Leishmania intramacrophage assay
# Format: functional, organism-based
# Parameters: scale not given: in the data most compounds retested in dose-response had high values
structure (smiles),measurement,setting,value
NC(=O)CSCC(=O)NCC1CCCC1,Percent Effect,"30.3 µM, […]",12%
O=C(c1ccc(F)c(F)c1)N1CCCCC1c1nc[nH]n1 (stereo not given),Percent Effect,"30.3 µM, […]",-8.926%
CNC(=O)[C@@]12CCO[C@@H]1CCN(S(=O)(=O)c1cccnc1)C2.O=C(O)C(F)(F)F,Percent Effect,"30 µM, 30.03 µM",-13.7%
Cc1ccccc1CC1(C(=O)O)CCCN(c2ncnc3[nH]ccc23)C1 (stereo not given),Percent Effect,"30.3 µM, […]",-3.526%
CCNC(=O)[C@@H]1C[C@H](N)CN1c1cc(C(F)(F)F)nc(N2CCCC2)n1,Percent Effect,"30.3 µM, […]",23.81%
Cc1nn(C)cc1-c1cc(C(F)(F)F)nc(NC2CCN(C)CC2)n1,Percent Effect,"30.3 µM, […]",7.809%
Nc1nc(CCCNC(=O)c2ccc(C3CCCNC3)cc2)cs1 (stereo not given),Percent Effect,"30.3 µM, […]",19.48%
CCO[C@H]1CO[C@@]2(CCCN(Cc3nc(C)cs3)C2)C1.O=C(O)C(F)(F)F,Percent Effect,"30 µM, 30.03 µM",20.53%
CN1CCN(c2nsc(-c3cccnc3)c2C#N)CC1,Percent Effect,"30.3 µM, […]",11.24%
COCC(=O)N1CC(c2ccnc(Nc3cc(C(F)(F)F)ccn3)n2)C1,Percent Effect,"30.3 µM, […]",23.24%
COc1ccc(C)cc1Nc1nc2c(C)nn(C)c2c(=O)n1C,Percent Effect,"30.3 µM, […]",54.75%
COCCN(Cc1ccccc1Cl)c1nc(CCN)nc2ccccc12,Percent Effect,"30.3 µM, […]",98.78%
Cc1cc(=O)[nH]c(-n2nc(C)c(CCC(=O)NCC(C)C)c2C)n1,Percent Effect,"30.3 µM, […]",15.57%
COCc1noc(CNc2nc(C3CCCC3)nc3c2CCNCC3)n1,Percent Effect,"30.3 µM, […]",8.376%
Cc1cccc(CN2CCc3ncnc(N4CCOCC4)c3CC2)n1.O=C(O)C(F)(F)F,Percent Effect,"30 µM, 30.03 µM",-4.013%
Cc1nc(CN2CCCC2c2[nH]ncc2C(=O)N(C)C)cs1 (stereo not given),Percent Effect,"30.3 µM, […]",17.56%
CSCCC1c2nc[nH]c2CCN1Cc1cc(Cl)ccc1O (stereo not given),Percent Effect,"30 µM, 30.03 µM",8.861%
Cl.c1cc(NCc2ccncc2)nc(C2CCCNC2)c1 (stereo not given),Percent Effect,"30.3 µM, […]",20.7%
CCN1CCCC(O)(CNCc2ccncc2)C1 (stereo not given),Percent Effect,"30.3 µM, […]",-12.57%
c1ccc(CN2CCC(CCNc3ncnc4c3CCNCC4)C2)cc1 (stereo not given),Percent Effect,"30.3 µM, […]",-39.7%
Cc1ccccc1OCC1CCCN(C(=O)CN(C)C2CCNCC2)C1 (stereo not given),Percent Effect,"30.3 µM, […]",83.48%
Cn1cncc1CN1CCCC1c1cncc(Oc2ccc(Cl)cc2)n1 (stereo not given),Percent Effect,"30.3 µM, […]",60.52%
CCOCCC(=O)N(C)CC1Cc2ccccc2CN1C (stereo not given),Percent Effect,"30.3 µM, […]",29.01%
O=C(CCOCc1ccccc1)NS(=O)(=O)N1CCOc2ccccc21,Percent Effect,"30.3 µM, […]",54.49%
Cc1nc(C)n(CCNC2CCN(c3ncnc4c(C)csc34)CC2)n1,Percent Effect,"30.3 µM, […]",-18.48%
O=C(O)C(F)(F)F.O=C(c1cccc(Cl)c1)N1CC[C@H]2[C@H]1CCN2CC1CCOCC1,Percent Effect,"30 µM, 30.03 µM",39.19%
Cc1nc(S(=O)(=O)N2CCC3(CCCCC3)C2)cn1C,Percent Effect,"30.3 µM, […]",-11.17%
Cc1csc(CCNC(=O)N2CCC(NC(=O)OC(C)(C)C)CC2)n1,Percent Effect,"30.3 µM, […]",-5.066%
O=C(O)C(F)(F)F.O=C(c1ccccc1)N1CCC[C@]2(C[C@@H](Oc3ncccc3F)CO2)C1,Percent Effect,"30.3 µM, […]",-17.71%
CC(=O)Nc1ccc(C(=O)N(C)Cc2cccc(F)c2)s1,Percent Effect,"30.3 µM, […]",-28.94%
Cc1cnn(-c2ccc(S(=O)(=O)N(C)CC(C)(CO)CO)cc2F)c1,Percent Effect,"30.3 µM, […]",-120.1%
Cc1[nH]c2ccccc2c1CCNc1ncnc2c1CCNCC2,Percent Effect,"30.3 µM, […]",16.03%
CCS(=O)(=O)N1CCOC2(CCCN(c3ccc(C)nn3)C2)C1.O=C(O)C(F)(F)F (stereo not given),Percent Effect,"30 µM, 30.03 µM",11.03%
CC(CN1CCCC1=O)NC(=O)Nc1cccnc1-n1cccn1 (stereo not given),Percent Effect,"30.3 µM, […]",-2.319%
C/N=C1\c2cc3cc(OC)ccc3n2CCN1Cc1ccccc1.O=C(O)C(F)(F)F,Percent Effect,"30.3 µM, […]",57.81%
CN(C)CC1(O)CCCN(c2nc(-c3ccccc3)no2)CC1 (stereo not given),Percent Effect,"30.3 µM, […]",31.64%
Cc1noc(C)c1CN(C)C(=O)CCn1c(=O)n(C)c2ccccc21,Percent Effect,"30.3 µM, […]",50.75%
O=S(=O)(c1ccccc1)N1CCC2(CCCN2Cc2cccc(F)c2)C1 (stereo not given),Percent Effect,"30.3 µM, […]",61.17%
O=C(CNC(=O)C1CCCC1)NCc1cnn(-c2ccc(F)cc2F)c1,Percent Effect,"30.3 µM, […]",-11%
COc1ccc(C(C)NCc2ccnn2C)cc1Cn1cccn1 (stereo not given),Percent Effect,"30.3 µM, […]",30.62%
CCOCC1CN(C(=O)Cc2cccs2)Cc2ccnn2C1 (stereo not given),Percent Effect,"30.3 µM, […]",34.28%
CSCCC(=O)NCc1cc2n(n1)CCCN(C1CCCCC1)C2,Percent Effect,"30.3 µM, […]",-17.68%
COc1ccc(C)cc1NC(=O)Nc1cnc(N2CCOCC2)nc1,Percent Effect,"30.3 µM, […]",-26.13%
Cc1cccc(CN2CCc3ncnc(N4CCCC4)c3CC2)n1.O=C(O)C(F)(F)F,Percent Effect,"30.3 µM, […]",43.68%
Cc1csc2c(N3CCC(NCCc4ccnn4C)CC3)ncnc12,Percent Effect,"30.3 µM, […]",17.37%
CN(C)CCn1ccnc1C1CCCN(c2ncc(Cl)cc2F)C1 (stereo not given),Percent Effect,"30.3 µM, […]",16%
Cc1ncnc(NCC(C)N(C)c2ccccc2)c1C (stereo not given),Percent Effect,"30.3 µM, […]",57.28%
O=C(c1cccnc1)N1CCC2(CC1)CCN(Cc1ccccn1)C2=O,Percent Effect,"30.3 µM, […]",28.38%
CC(C)C(C(N)=O)c1cccc(Cl)c1 (stereo not given),Percent Effect,"30.3 µM, […]",23.22%
CN(C)CCOCC1CN(Cc2ccsc2)Cc2ccnn2C1.O=C(O)C(F)(F)F.O=C(O)C(F)(F)F.O=C(O)C(F)(F)F (stereo not given),Percent Effect,"30 µM, 30.03 µM",9.716%
CC(C)CNc1nc2c(cc1C(=O)NCC1CC1)CCNCC2,Percent Effect,"30.3 µM, […]",79%
COc1ccccc1N1CCN(C(=O)CSCC2CC2)C(C)C1 (stereo not given),Percent Effect,"30.3 µM, […]",-23.1%
CCNC(=O)C1CCCN(c2ccc3ccc(F)cc3n2)C1 (stereo not given),Percent Effect,"30.3 µM, […]",4.617%
CCCN(CC)C(=O)c1cc(Cn2c(C)nc3ccccc32)[nH]n1,Percent Effect,"30.3 µM, […]",56.73%
Cc1ccccc1OCn1ccc(C(=O)NCCN2CCOCC2)n1,Percent Effect,"30.3 µM, […]",-13.65%
OCc1cn(Cc2cccc(F)c2)nn1,Percent Effect,"30.3 µM, […]",6.732%
COc1ccc2c(ccn2CC(=O)NC[C@@H]2CCCN3CCCC[C@H]23)c1,Percent Effect,"30.3 µM, […]",29.51%
CCc1nccn1-c1cccc(C2CCCN2)n1.Cl.Cl (stereo not given),Percent Effect,"30.3 µM, […]",6.16%
Cc1c(C)n(Cc2ccccn2)c2nc3c(c(N)c12)CCCCC3,Percent Effect,"30.3 µM, […]",38.18%
Cc1cc(C(=O)N2C[C@@H](C(=O)O)[C@H](c3ccccc3C)C2)c(C)o1,Percent Effect,"30 µM, 30.03 µM",-7.821%
CCC(N)C(=O)N1CCC(OCc2ccc(Cl)c(Cl)c2)CC1.Cl (stereo not given),Percent Effect,"30.3 µM, […]",81.5%
CC(C)N(C)C(=O)C1CSCN1S(=O)(=O)c1cc(Cl)ccc1Cl (stereo not given),Percent Effect,"30.3 µM, […]",6.679%
COc1cccc2c1OCC(CNc1cc(N)nc(SC)n1)C2 (stereo not given),Percent Effect,"30.3 µM, […]",21.08%
CCc1nc(NC2CC(=O)N(CC3CCCCC3)C2)ncc1C (stereo not given),Percent Effect,"30.3 µM, […]",15.64%
Cn1cc(C2CN(C(=O)Cc3coc(-c4ccccc4)n3)CCO2)cn1 (stereo not given),Percent Effect,"30.3 µM, […]",1.481%
COc1ccccc1CCN(C)C(=O)NC(C)c1nncn1C (stereo not given),Percent Effect,"30 µM, 30.03 µM",13.36%
COc1cc(CN2CCC(COCc3ccccc3)CC2)cc(OC)c1,Percent Effect,"30.3 µM, […]",11.79%
CCc1ccc(Cn2nccc2NC(=O)C2CCS(=O)(=O)C2)cc1 (stereo not given),Percent Effect,"30.3 µM, […]",28.09%
COc1ccc(-c2nnc([C@H]3CCN(C4CCC4)C3)o2)cc1,Percent Effect,"30.3 µM, […]",5.132%
O=C(c1ccc(Cn2ccccc2=O)o1)N1CCSCC1,Percent Effect,30 µM,34.1%
Cc1nc2c(c(NCc3ccc(-c4ccccn4)s3)n1)CCNCC2,Percent Effect,"30.3 µM, […]",74.83%
Cc1nc2c(c(NCC(O)c3ccccc3Cl)n1)CCNCC2 (stereo not given),Percent Effect,"30.3 µM, […]",52.68%
c1ccc(-c2nc3c(c(NCCn4cccc4)n2)CCNCC3)nc1,Percent Effect,"30.3 µM, […]",4.707%
Cc1nc2c(c(NCC(c3ccccc3C)N(C)C)n1)CCNC2 (stereo not given),Percent Effect,"30.3 µM, […]",37.15%
Cc1nc2c(c(NC3CCN(Cc4ccccc4)CC3)n1)CCNCC2,Percent Effect,"30.3 µM, […]",8.424%
Cc1nc2c(c(NCC3Cc4ccccc4CN3C)n1)CCNCC2 (stereo not given),Percent Effect,"30.3 µM, […]",11.22%
c1ccc(-c2nc3c(c(NCCn4ccnn4)n2)CCNCC3)nc1,Percent Effect,"30.3 µM, […]",12.83%
Cc1nc2c(c(NCc3cc4ccccc4s3)n1)CCNCC2,Percent Effect,"30.3 µM, […]",99.76%
Cc1nc2c(c(NCc3nc4ccccc4s3)n1)CCNCC2,Percent Effect,"30.3 µM, […]",11.81%
COC[C@@]12CCC[C@@H]1CN(C(=O)CN(C)C)C2.O=C(O)C(F)(F)F,Percent Effect,"30.3 µM, […]",2.882%
CCc1cnc(CCNC(C)CC(=O)Nc2cccc(C)c2C)s1 (stereo not given),Percent Effect,"30.3 µM, […]",0.8494%
COCC1CN(Cc2cccc(C#N)c2)Cc2nccn2C1 (stereo not given),Percent Effect,"30.3 µM, […]",20.19%
CNC[C@H]1CC[C@H](c2cc(CN(C)S(=O)(=O)N(C)C)n(C)n2)CC1.Cl,Percent Effect,"30.3 µM, […]",29.88%
COCC1CC2(CCN(C(=O)c3ccc(C)nc3)CC2)CO1.O=C(O)C(F)(F)F (stereo not given),Percent Effect,"30.3 µM, […]",25.55%
CN(C)[C@@H]1CCN(C(=O)NC2CCCC2)[C@H]1Cc1cnn(C)c1.O=C(O)C(F)(F)F,Percent Effect,"30 µM, 30.03 µM",11.61%
Cc1cc(N2CCC(c3nccn3Cc3cscn3)CC2)ccn1,Percent Effect,"30.3 µM, […]",-14.56%
Cc1ccc(-c2nc(CNC(C)CCO)[nH]c2-c2ccccn2)cc1 (stereo not given),Percent Effect,"30.3 µM, […]",67.9%
Cc1cnn(CC(C)NCc2nc(-c3ccccn3)no2)c1 (stereo not given),Percent Effect,"30.3 µM, […]",2.286%
CN(C)S(=O)(=O)NCc1nc(-c2cccc(F)c2)c(-c2ccccn2)[nH]1,Percent Effect,"30.3 µM, […]",3.232%
COCC(C)NCc1nc(-c2ccc(C)cc2)c(-c2ccccn2)[nH]1 (stereo not given),Percent Effect,"30.3 µM, […]",71.58%
Cc1ccc(-c2nc(CNS(=O)(=O)N(C)C)[nH]c2-c2ccccn2)cc1,Percent Effect,"30.3 µM, […]",30.48%
COCc1ccc(C(=O)N2CCOCC2c2ccc(C)o2)cc1 (stereo not given),Percent Effect,"30.3 µM, […]",18.1%
O=C(O)C(F)(F)F.c1ccc(C[C@H]2CN(C3CCOCC3)CC[C@H]2OCC2CC2)cc1,Percent Effect,"30.3 µM, […]",14.89%
O=C(COc1coc(CN2CCCCCC2)cc1=O)c1ccccc1,Percent Effect,"30 µM, 30.03 µM",12.38%
Cc1cc(C)c2c(NCC3(O)CCCCC3)ncnc2n1,Percent Effect,"30.3 µM, […]",-4.66%
